PubChem BioAssay
Where “and” joins values, the source holds several entries; their conditions need not be identical. Equal entries are not always repeated. Calls of active or inactive are those of the source.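 Rule for the calls, unless noted: active = compounds whose cell count with miR-34 switched on is under 0.7 times the count with it off; inactive = the rest.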

Assays:
[1] = viability loss with induced miR-34 in A549 – imaging, A549 dox-inducible miR-34, nuclei and caspase counts, primary screen (AID 1347080); settings: A549 miR-34 inducible, Hoechst nuclei count, 48 h
[2] = MELAS cybrid and Rieske KO viability enhancers – cell-based, MELAS cybrids, Rieske KO mouse fibroblasts, CellTiter-Glo, primary screen (AID 1508586;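 active = mean z-score across replicates of 1.96 or higher in either the MELAS or the Rieske mutant cell line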;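 note: z relative to plate mean and SD of compound and empty wells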); settings: low glucose
[3] = molecular target: NAD(+) hydrolase SARM1 (Homo sapiens) (UniProt Q6SZW1); assay: blocking NAD cleavage by SARM1 SAM-TIR – cell lysate, NAD-Glo luminescence (AID 1508614;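 active = compound whose remaining NAD level is above about 45 nM, limit read from the data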;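 note: higher remaining NAD means stronger inhibition of SARM1 NADase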); settings: SAM-TIR HEK293T lysate NADase, at 1 µM, stronger effect = higher value
NAD(+) hydrolase SARM1 (Homo sapiens), sequence (Q6SZW1 whole entry, looked up, the tested form may be a part): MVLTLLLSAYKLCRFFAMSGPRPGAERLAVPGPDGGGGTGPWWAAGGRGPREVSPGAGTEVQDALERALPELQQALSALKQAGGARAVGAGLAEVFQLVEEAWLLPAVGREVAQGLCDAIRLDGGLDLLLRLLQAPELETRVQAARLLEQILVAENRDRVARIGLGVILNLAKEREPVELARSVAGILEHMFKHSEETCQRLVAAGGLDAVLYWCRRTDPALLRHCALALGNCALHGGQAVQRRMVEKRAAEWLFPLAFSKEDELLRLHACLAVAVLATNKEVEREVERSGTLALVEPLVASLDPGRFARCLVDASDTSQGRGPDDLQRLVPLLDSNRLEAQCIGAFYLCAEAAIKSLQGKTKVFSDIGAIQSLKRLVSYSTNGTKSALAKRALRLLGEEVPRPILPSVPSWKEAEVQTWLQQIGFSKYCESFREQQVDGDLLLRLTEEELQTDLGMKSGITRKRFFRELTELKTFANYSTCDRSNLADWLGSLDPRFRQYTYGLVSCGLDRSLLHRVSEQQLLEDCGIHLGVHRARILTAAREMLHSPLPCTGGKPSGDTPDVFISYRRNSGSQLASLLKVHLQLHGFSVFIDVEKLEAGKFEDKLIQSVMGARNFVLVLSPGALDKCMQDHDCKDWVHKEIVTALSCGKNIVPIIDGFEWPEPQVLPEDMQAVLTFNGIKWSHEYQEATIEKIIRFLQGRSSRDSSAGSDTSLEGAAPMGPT

[4] = molecular target: Mitogen-activated protein kinase 7 (Homo sapiens) (UniProt Q13164); assay: Gal4-ERK5 driven luciferase induction – cell-based, HTS, primary screen (AID 1508626;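 active = luciferase signal above three times the same-plate solvent-only control wells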;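 note: luciferase driven by Gal4-ERK5 fusion binding five Gal4 sites before minimal TATA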); settings: HeLa Gal4-ERK5 transactivation, 18 h, at 5 µM, stronger effect = higher value
Mitogen-activated protein kinase 7 (Homo sapiens), sequence (Q13164 whole entry, looked up, the tested form may be a part): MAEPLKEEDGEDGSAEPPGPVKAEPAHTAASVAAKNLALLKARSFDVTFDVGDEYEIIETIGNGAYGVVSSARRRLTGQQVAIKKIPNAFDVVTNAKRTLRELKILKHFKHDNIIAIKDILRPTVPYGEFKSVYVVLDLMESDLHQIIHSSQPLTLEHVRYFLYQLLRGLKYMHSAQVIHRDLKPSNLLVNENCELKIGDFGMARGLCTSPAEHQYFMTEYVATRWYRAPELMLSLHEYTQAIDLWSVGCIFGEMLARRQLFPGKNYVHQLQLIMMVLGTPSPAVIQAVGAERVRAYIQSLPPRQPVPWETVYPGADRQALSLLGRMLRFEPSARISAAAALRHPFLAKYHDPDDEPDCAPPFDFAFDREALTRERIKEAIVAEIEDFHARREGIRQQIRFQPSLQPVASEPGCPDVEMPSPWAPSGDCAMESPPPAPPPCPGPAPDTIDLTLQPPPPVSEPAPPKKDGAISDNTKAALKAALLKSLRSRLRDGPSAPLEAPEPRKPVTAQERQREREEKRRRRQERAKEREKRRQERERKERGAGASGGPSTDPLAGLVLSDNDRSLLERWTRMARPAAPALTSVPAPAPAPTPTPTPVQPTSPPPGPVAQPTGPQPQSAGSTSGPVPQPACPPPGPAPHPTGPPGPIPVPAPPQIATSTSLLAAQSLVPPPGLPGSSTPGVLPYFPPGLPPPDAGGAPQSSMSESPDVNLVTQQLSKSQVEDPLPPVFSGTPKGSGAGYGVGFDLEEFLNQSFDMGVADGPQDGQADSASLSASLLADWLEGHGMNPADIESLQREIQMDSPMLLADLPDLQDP

[5] = galactose survival enhancers in mitochondrial complex I cybrids – cell-based, galactose medium, ATP luminescence, primary screen (AID 1645843;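 active = z-score of at least 1.8 in each of two replicates, scored against plate mean and spread of sample wells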;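 note: positive z means more ATP and so rescue of galactose-driven cybrid death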); settings: complex I mutant cybrid cells, 72 h, stronger effect = higher value
[6] = stronger effect = lower value, cell number ratio, induced over uninduced
[7] = measured here: relative caspase fold change +Dox/-Dox
[8] = measured here: total cells with miR-34 induction, stronger effect = lower value
[9] = measured here: total cells without miR-34 induction
[10] = MELAS cybrid survival, CellTiter-Glo 48 h, stronger effect = higher value
[11] = Rieske KO mouse fibroblast survival, CellTiter-Glo 72 h

Cc1c(C(N)=O)cc([N+](=O)[O-])cc1[N+](=O)[O-]
fold change [1, 6]: 1.04 (inactive)
fold change [1, 7]: 1.27
cell count [1, 8]: 8930
cell count [1, 9]: 8590
z-score [2, 10]: -0.219 (inactive)
z-score [2, 11]: -0.175
remaining NAD [3]: 10 nM (inactive)
luciferase signal [4]: 68 AU (inactive)

NC(N)=Nc1nc(CSCC/C(N)=N/S(N)(=O)=O)cs1
fold change [1, 6]: 0.977 (inactive) and 0.894 (inactive) and 0.942 (inactive)
fold change [1, 7]: 1.04 and 0.96 and 0.999
cell count [1, 8]: 10400 and 8060 and 10100
cell count [1, 9]: 10600 and 9010 and 10700
z-score [2, 10]: 0.33 (inactive) and 1.06 (inactive)
z-score [2, 11]: 0.0847 and 0.907
remaining NAD [3]: 10 nM (inactive)
luciferase signal [4]: 72 AU (inactive)
z-score [5]: 0.125 (inactive) and 0.38 (inactive)

Cc1cc(-c2ccccc2)nnc1NCCN1CCOCC1
fold change [1, 6]: 0.881 (inactive) and 0.888 (inactive)
fold change [1, 7]: 0.934 and 3.7
cell count [1, 8]: 8700 and 11800
cell count [1, 9]: 9870 and 13300
z-score [2, 10]: 0.442 (inactive)
z-score [2, 11]: 0.39
remaining NAD [3]: 10 nM (inactive)
luciferase signal [4]: 48 AU (inactive)

CC(=O)OC/C=C(C)/C=C/C=C(C)/C=C/C1=C(C)CCCC1(C)C
fold change [1, 6]: 0.9 (inactive)
fold change [1, 7]: 1.05
cell count [1, 8]: 10300
cell count [1, 9]: 11500
z-score [2, 10]: -0.677 (inactive)
z-score [2, 11]: -0.15
remaining NAD [3]: 10 nM (inactive)
luciferase signal [4]: 96 AU (inactive)
z-score [5]: -0.205 (inactive)

CCN(CC)CCNC(=O)c1cc(Br)c(N)cc1OC
fold change [1, 6]: 0.86 (inactive)
fold change [1, 7]: 1.23
cell count [1, 8]: 8310
cell count [1, 9]: 9660
z-score [2, 10]: -0.546 (inactive)
z-score [2, 11]: 0.146
remaining NAD [3]: 10 nM (inactive)
luciferase signal [4]: 60 AU (inactive)

CCN1CCCC(OC(=O)C(c2ccccc2)c2ccccc2)C1 (stereo unspecified)
fold change [1, 6]: 0.985 (inactive) and 0.905 (inactive)
fold change [1, 7]: 0.865 and 4.46
cell count [1, 8]: 9410 and 10800
cell count [1, 9]: 9550 and 11900
z-score [2, 10]: 0.463 (inactive)
z-score [2, 11]: -0.154
remaining NAD [3]: 10 nM (inactive)
luciferase signal [4]: 64 AU (inactive)

CCOc1ccc(NC(C)=O)cc1
fold change [1, 6]: 0.886 (inactive) and 0.916 (inactive)
fold change [1, 7]: 1.49 and 0.787 and 3.07
cell count [1, 8]: 9560 and 7800 and 11500
cell count [1, 9]: 10800 and 8520 and 12600
z-score [2, 10]: -0.475 (inactive) and -0.0201 (inactive)
z-score [2, 11]: -0.108 and 0.061
remaining NAD [3]: 10 nM (inactive)
luciferase signal [4]: 68 AU (inactive)

CCCc1ncc(C[n+]2ccccc2C)c(N)n1
fold change [1, 6]: 0.899 (inactive) and 0.934 (inactive) and 0.817 (inactive)
fold change [1, 7]: 1.48 and 1.05 and 2.66
cell count [1, 8]: 8050 and 8570 and 10100
cell count [1, 9]: 8960 and 9180 and 12400
z-score [2, 10]: -0.137 (inactive) and -0.369 (inactive)
z-score [2, 11]: -0.2 and 0.188
remaining NAD [3]: 10 nM (inactive)
luciferase signal [4]: 52 AU (inactive)

CCC(Cc1c(I)cc(I)c(N)c1I)C(=O)O (stereo unspecified)
fold change [1, 6]: 0.941 (inactive) and 0.781 (inactive)
fold change [1, 7]: 0.773 and 3.75
cell count [1, 8]: 9300 and 9110
cell count [1, 9]: 9880 and 11700
z-score [2, 10]: 0.0916 (inactive)
z-score [2, 11]: -0.459
remaining NAD [3]: 10 nM (inactive)
luciferase signal [4]: 56 AU (inactive)

Cc1ccc(C(=O)c2ccc(CC(=O)O)n2C)cc1
fold change [1, 6]: 0.916 (inactive) and 0.846 (inactive) and 0.923 (inactive)
fold change [1, 7]: 1.2 and 2.52 and 1.03
cell count [1, 8]: 9430 and 10400 and 9670
cell count [1, 9]: 10300 and 12300 and 10500
z-score [2, 10]: 0.498 (inactive) and 0.311 (inactive)
z-score [2, 11]: 0.161 and -0.684
remaining NAD [3]: 10 nM (inactive)
luciferase signal [4]: 84 AU (inactive)
z-score [5]: 1.02 (inactive)

O=C(O)CCNC(=O)c1ccccc1
fold change [1, 6]: 0.9 (inactive)
fold change [1, 7]: 0.686
cell count [1, 8]: 8280
cell count [1, 9]: 9200
z-score [2, 10]: -0.217 (inactive)
z-score [2, 11]: -0.148
remaining NAD [3]: 10 nM (inactive)
luciferase signal [4]: 20 AU (inactive)

NCCCC[C@H](N[C@@H](CCc1ccccc1)C(=O)O)C(=O)N1CCC[C@H]1C(=O)O
fold change [1, 6]: 0.921 (inactive) and 0.874 (inactive) and 0.913 (inactive)
fold change [1, 7]: 0.957 and 2.44 and 1.18
cell count [1, 8]: 8900 and 11300 and 9570
cell count [1, 9]: 9670 and 13000 and 10500
z-score [2, 10]: 0.256 (inactive) and -0.39 (inactive)
z-score [2, 11]: -0.142 and -0.658
remaining NAD [3]: 10 nM (inactive)
luciferase signal [4]: 92 AU (inactive)
z-score [5]: 0.245 (inactive)

CCOC(=O)OC(C)OC(=O)[C@@H]1N2C(=O)[C@@H](NC(=O)[C@H](N)c3ccccc3)[C@H]2SC1(C)C (stereo partly specified)
fold change [1, 6]: 0.838 (inactive)
fold change [1, 7]: 1.63
cell count [1, 8]: 8230
cell count [1, 9]: 9820
z-score [2, 10]: 0.0142 (inactive)
z-score [2, 11]: -0.106
remaining NAD [3]: 10 nM (inactive)
luciferase signal [4]: 76 AU (inactive)

O=C(OCC(O)CO)c1ccccc1Nc1ccnc2cc(Cl)ccc12 (stereo unspecified)
fold change [1, 6]: 0.91 (inactive)
fold change [1, 7]: 1.28
cell count [1, 8]: 8940
cell count [1, 9]: 9820
z-score [2, 10]: 1.77 (inactive)
z-score [2, 11]: 0.884
remaining NAD [3]: 10 nM (inactive)
luciferase signal [4]: 176 AU (active)

CC1(C)S[C@@H]2[C@H](NC(=O)[C@H](N)c3ccccc3)C(=O)N2[C@H]1C(=O)O
fold change [1, 6]: 0.937 (inactive) and 0.929 (inactive) and 0.871 (inactive)
fold change [1, 7]: 0.845 and 0.857 and 1.14
cell count [1, 8]: 8790 and 10800 and 9210
cell count [1, 9]: 9380 and 11700 and 10600
z-score [2, 10]: 0.56 (inactive) and 0.538 (inactive)
z-score [2, 11]: -0.285 and -0.0992
remaining NAD [3]: 10 nM (inactive)
luciferase signal [4]: 44 AU (inactive)
z-score [5]: 0.415 (inactive)

CCOC(=O)c1ccc(N)cc1
fold change [1, 6]: 0.793 (inactive) and 0.945 (inactive) and 0.848 (inactive)
fold change [1, 7]: 1.13 and 0.443 and 0.967
cell count [1, 8]: 7670 and 8350 and 9530
cell count [1, 9]: 9660 and 8840 and 11200
z-score [2, 10]: -0.198 (inactive) and -0.244 (inactive)
z-score [2, 11]: -0.136 and -0.658
remaining NAD [3]: 10 nM (inactive)
luciferase signal [4]: 112 AU (inactive)

O=C(O)c1ccccc1OP(=O)(O)O
fold change [1, 6]: 0.878 (inactive)
fold change [1, 7]: 1.05
cell count [1, 8]: 9100
cell count [1, 9]: 10400
z-score [2, 10]: 0.629 (inactive)
z-score [2, 11]: -0.238
remaining NAD [3]: 10 nM (inactive)
luciferase signal [4]: 60 AU (inactive)
